Mcl1-Noxa inh = disrupts binding of human Mcl-1 to Noxa peptide. inhibition, % at 21.7 µM. Q07820. TR-FRET Mcl-1/Noxa peptide binding, 2 h. 1.5% of 220,000 active;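 active means compounds that cut the protein-peptide binding signal by more than 50% relative to plate controls in a single-dose test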;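 further: His-tagged Mcl-1 with rhodamine Noxa BH3 peptide and terbium anti-His antibody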
Bim-Mcl-1 = disrupts Bim peptide binding to human Mcl-1 | inhibition, % at 10 µM | Bead-based flow cytometry, Bim peptide-Mcl-1 binding | 0.1% of 190,000 active; in the data active means inhibition above about 40%
GLD-1 TGE inh = GLD-1-TGE RNA interaction inhibition (C. elegans); Q17339; purified GLD-1 + fluorescein TGE RNA, fluorescence polarization; inhibition, % at 5.96 µM; 0.44% of 320,000 active; AID 2280;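 active means percent inhibition above a per-plate cutoff, the plate mean of test compounds plus 3 SD, cut at about 30% in these data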
Target sequence (Q17339 whole entry, looked up): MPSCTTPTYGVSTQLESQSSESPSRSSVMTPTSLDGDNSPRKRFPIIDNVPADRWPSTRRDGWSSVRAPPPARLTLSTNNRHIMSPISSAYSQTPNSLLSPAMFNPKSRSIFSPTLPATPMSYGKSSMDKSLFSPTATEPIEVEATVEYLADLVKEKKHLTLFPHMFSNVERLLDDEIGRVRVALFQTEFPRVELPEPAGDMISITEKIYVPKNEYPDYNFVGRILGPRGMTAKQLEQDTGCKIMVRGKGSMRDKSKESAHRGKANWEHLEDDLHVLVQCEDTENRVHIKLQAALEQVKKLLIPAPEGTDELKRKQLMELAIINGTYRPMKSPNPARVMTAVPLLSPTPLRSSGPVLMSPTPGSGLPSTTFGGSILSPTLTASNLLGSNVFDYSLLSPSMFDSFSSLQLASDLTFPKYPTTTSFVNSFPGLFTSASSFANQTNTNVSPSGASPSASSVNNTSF
Mcl1-Bid inh = disrupts binding of human Mcl-1 to Bid peptide | Q07820 | TR-FRET Mcl-1/Bid-Dy647 peptide binding, 1536-well | inhibition, % at 21.7 µM | 0.97% of 220,000 active | AID 1021;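 active means compounds that cut the binding signal by more than half at the single screening dose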;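 further: His-tagged Mcl-1 with europium anti-His antibody binding Bid BH3 peptide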
MCL1 BIM primary = inhibitors of human MCL1 binding to BIM-BH3 peptide | Q07820 | GST-MCL1 / FITC-Bim-BH3 fluorescence polarization | inhibition, % at 10.9 µM | 0.68% of 320,000 active;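 active means inhibition above the mean inhibition of all tested compounds plus 3 SD, set per campaign, cut at about 40% in these data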;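 further: higher means more loss of mP so more displacement of Bim peptide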
BCLXL inh = inhibitors of human Bcl-xL; Q07817; GST-Bcl-xL / FITC-Bim BH3 peptide fluorescence polarization; inhibition, % at 10.9 µM; 0.7% of 320,000 active;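 active means inhibition above the mean of all tested compounds plus 3 SD, cutoff set per campaign, cut at about 30% in these data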;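 further: inhibitors lower millipolarization by displacing the labeled peptide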
Target sequence (Q07817 whole entry, looked up): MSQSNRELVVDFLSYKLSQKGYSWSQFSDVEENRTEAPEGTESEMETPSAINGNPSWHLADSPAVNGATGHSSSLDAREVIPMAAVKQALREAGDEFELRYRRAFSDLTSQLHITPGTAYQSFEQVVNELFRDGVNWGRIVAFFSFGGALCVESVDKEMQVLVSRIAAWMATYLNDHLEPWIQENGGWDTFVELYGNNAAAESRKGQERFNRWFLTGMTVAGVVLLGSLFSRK
Large screens that a line does not name were inactive. Shown are actives, neighbours in structure and some others; about 2.3% of the full set was active somewhere.

Nc1ccccc1Nc1ccccc1	Mcl1-Noxa inh 52, Mcl1-Bid inh 75
Cc1ccc(C)c(N2N=C(C(=O)N(CC(C)C)c3c(N)n(Cc4ccccc4)c(=O)[nH]c3=O)CCC2=O)c1	GLD-1 TGE inh 61 (no result: Mcl1-Noxa inh, Bim-Mcl-1, Mcl1-Bid inh)
CCOC(=O)N1CC=C2C(C#N)=C(N)C(C#N)(C#N)[C@H](c3ccc(OC(C)C)c(OCC)c3)[C@H]2C1	none
CCOC(=O)Nc1ccc2c(c1)nc(CN1CCOCC1)n2C	none
O=C(N/N=C/c1ccc(O)cc1)c1cccc(N/N=C/c2ccc(O)cc2)c1	Mcl1-Noxa inh 79.6 (no result: Bim-Mcl-1)
CC1CCC(C(C)C)C2=C1C(C#N)(C#N)C(C#N)(C#N)C(c1ccccc1)N2 (stereo unspecified)	Mcl1-Noxa inh 56
Cc1cc(C)cc(OCC(=O)NCCc2nc3ccccc3[nH]2)c1	BCLXL inh 47
CCN1C(=O)[C@@H]2[C@H](C1=O)[C@@H]1C(=O)Nc3ccccc3C(=O)N1[C@@H]2c1ccccc1	none (no result: Mcl1-Noxa inh, Bim-Mcl-1, Mcl1-Bid inh)
CC(OC(=O)Cn1cc(C(F)(F)F)ccc1=O)C(=O)NC(C)c1ccc(Cl)cc1Cl (stereo unspecified)	none (no result: Mcl1-Noxa inh, Bim-Mcl-1, Mcl1-Bid inh)
Cc1ccc(S(=O)(=O)Nc2ccc(Br)cc2C(NCC(=O)O)c2ccccc2)cc1 (stereo unspecified)	none
Cc1nc(NC(=O)c2ccccc2)sc1-c1csc(NCc2ccco2)n1	Mcl1-Noxa inh 60.5
CCOc1ccccc1NC(=O)/C=C/C(N)=O	Mcl1-Noxa inh 97.8
CN(C)CCOC1c2ccccc2CSc2ccccc21 (stereo unspecified)	none (no result: Mcl1-Noxa inh, Bim-Mcl-1, Mcl1-Bid inh)
Cc1ccc(Cl)c(OCCCCN(C)Cc2ccccc2)c1	Mcl1-Bid inh 52.5
COc1cc(C(=O)O)c([N+](=O)[O-])c(OC)c1OC	none (no result: Bim-Mcl-1)
O=C(NCc1ccc(F)cc1)C1CCCN1C(=O)NCc1ccccc1 (stereo unspecified)	Mcl1-Noxa inh 52
CN(C(=O)c1ccncc1)C1CC(C)(C)N(O)C(C)(C)C1	none
CCOC(=O)N1CC=C2C(C#N)=C(N)C(C#N)(C#N)[C@H](c3ccsc3)[C@H]2C1	BCLXL inh 40.9
COc1cc(N2C(=O)C=CC2=O)c(OC)cc1Cl	Mcl1-Noxa inh 58.7 (no result: Bim-Mcl-1)
COc1ccc(NC(=O)c2ccccc2N(Cc2ccccc2)S(C)(=O)=O)cc1	Mcl1-Noxa inh 83
O=C(O)COc1ccccc1C(Nc1cccnc1)c1cc(Cl)c2cccnc2c1O (stereo unspecified)	Mcl1-Noxa inh 97, Mcl1-Bid inh 78 (no result: GLD-1 TGE inh, MCL1 BIM primary, BCLXL inh)
Cc1ccn2c(Nc3ccc4c(c3)OCO4)c(-c3ccc(O)cc3)nc2c1	Mcl1-Noxa inh 51 (no result: Bim-Mcl-1)
Cc1ccc(Nc2nc(-c3sc(NC(=O)c4cccc(Cl)c4)nc3C)cs2)cc1	none
COc1ccc(N)c2c1C(=O)c1ccccc1C2=O	none
COc1ccccc1/C=N/NC(=O)c1ccc(NC(=O)c2cccc([N+](=O)[O-])c2)cc1	none
COC(=O)c1ccc2c(=O)n(CCCCCC(=O)NCc3ccc4c(c3)OCO4)c(=O)[nH]c2c1	Mcl1-Bid inh 56
Cc1nn(Cc2ccccc2)c(C)c1NC(=O)CSc1nc(C2CC2)nc2c1cnn2-c1ccccc1	Mcl1-Bid inh 62.6
CC(=O)Nc1ccc(C(=O)NC(CC(=O)O)c2ccc(Cl)cc2)cc1 (stereo unspecified)	none
COc1ccc2[nH]c(O)c(N=NC(=O)Cc3cccs3)c2c1	Mcl1-Noxa inh 61 (no result: Bim-Mcl-1)
O=C(Nc1ccc2c(c1)OCO2)c1cnn2c(C(F)(F)F)cc(-c3ccco3)nc12	none
CC(=O)Oc1cccc(N2C(=O)C3C4C=CC(CC4)C3C2=O)c1 (stereo unspecified)	none (no result: Mcl1-Noxa inh, Bim-Mcl-1, Mcl1-Bid inh)
COc1ccc(-n2nc3c(c2NC(=O)C(C)Oc2ccccc2)CS(=O)C3)cc1 (stereo unspecified)	none (no result: Mcl1-Noxa inh, Bim-Mcl-1, Mcl1-Bid inh)
CCC(C)(C)n1nnnc1CN(Cc1cccs1)Cc1cc2cc(OC)ccc2[nH]c1=O	none
O=C(N/N=C/c1ccncc1)c1ccc(-n2cccc2)cc1	Mcl1-Noxa inh 59
Cc1occc1C(=O)NNC(=O)Nc1ccc([N+](=O)[O-])cc1	Mcl1-Bid inh 82
COc1cc2[nH]c(=S)nc(NCCc3ccc(S(N)(=O)=O)cc3)c2cc1OC	Mcl1-Noxa inh 59.2
COc1ccccc1/C=C/C=N/NC(=O)c1cc(-c2ccco2)[nH]n1	Mcl1-Noxa inh 61.6 (no result: Bim-Mcl-1)
CN(C)S(=O)(=O)c1cccc(NC(=O)c2cc3c(=O)n4ccccc4nc3s2)c1	Mcl1-Bid inh 69
c1ccc2[nH]c(CN3CCOCC3)nc2c1	Mcl1-Bid inh 98
CC1=C(C#N)c2nc(N)c(C#N)c(C)c2/C1=C\c1ccc(OCC(=O)O)c(Cl)c1	Mcl1-Noxa inh 57, BCLXL inh 37 (no result: Bim-Mcl-1)
CC(=O)Nc1ccc(NC(=O)c2ccccc2N(Cc2ccccc2)S(C)(=O)=O)cc1	none (no result: Mcl1-Noxa inh, Bim-Mcl-1, Mcl1-Bid inh)
COc1ccc(CNC(=O)N2CCN(S(=O)(=O)c3ccccc3)CC2)cc1	none (no result: Mcl1-Noxa inh, Bim-Mcl-1, Mcl1-Bid inh)
Cc1ccc(CNC(=O)CN2c3cccc4cccc(c34)S2(=O)=O)cc1	BCLXL inh 42.1 (no result: Mcl1-Noxa inh, Bim-Mcl-1, Mcl1-Bid inh)
CC(C)OC(=O)c1c2nc3ccccc3nc2n2c1[nH]c(=O)c1ccccc12	GLD-1 TGE inh 47.9
O=C(CN1c2cccc3cccc(c23)S1(=O)=O)NCc1ccc(F)cc1	none (no result: Mcl1-Noxa inh, Bim-Mcl-1, Mcl1-Bid inh, MCL1 BIM primary, BCLXL inh)
CC(C)NC(=O)Nc1ccc(Br)cc1Cl	none
CC(=O)Nc1ccc(S(=O)(=O)N(C)CC(=O)N2CCN(C(=O)c3ccco3)CC2)cc1	none (no result: Mcl1-Noxa inh, Bim-Mcl-1, Mcl1-Bid inh, MCL1 BIM primary, BCLXL inh)
Cc1[nH]n2c(=O)c3c(nc2c1-c1ccc(F)cc1)CCCC3	Mcl1-Bid inh 81
O=C(CN1C(=O)/C(=C2\SC(=S)N(C3CCS(=O)(=O)C3)C2=O)c2ccccc21)Nc1ccccc1 (stereo unspecified)	Mcl1-Noxa inh 121, Mcl1-Bid inh 99
COc1cc(CNCc2ccc(SC)cc2)cc(OC)c1	Mcl1-Bid inh 50.7
Cc1cc(Nc2ccc([N+](=O)[O-])cc2)c2ccccc2n1	none (no result: Mcl1-Noxa inh, Bim-Mcl-1, Mcl1-Bid inh)
Oc1ccc(N2CCN(c3nc(-c4cccs4)nc4ccccc34)CC2)cc1	Mcl1-Noxa inh 94.0, MCL1 BIM primary 44.1, BCLXL inh 31.9 (no result: Bim-Mcl-1)
CCC(=O)NC1=C(Cl)C(=O)C(NC(=O)CC)=C(Cl)C1=O	Mcl1-Noxa inh 92.2 (no result: Bim-Mcl-1, GLD-1 TGE inh, MCL1 BIM primary, BCLXL inh)
O=C(N/N=C\c1ccccc1)c1cccc(C(=O)N/N=C\c2ccccc2)n1	none (no result: Mcl1-Noxa inh, Bim-Mcl-1, Mcl1-Bid inh)
CC(=O)c1cc(C#N)c(SCc2ccccn2)nc1C	Mcl1-Noxa inh 87.7 (no result: Bim-Mcl-1)
Cc1ccc(NC(=O)CN2C(=O)/C(=C3\SC(=S)N(C4CCS(=O)(=O)C4)C3=O)c3ccccc32)cc1 (stereo unspecified)	Mcl1-Noxa inh 75, Mcl1-Bid inh 100 (no result: GLD-1 TGE inh, MCL1 BIM primary, BCLXL inh)
O=C(Cc1ccccc1)c1c[nH]c(C(=O)NCCCn2ccnc2)c1	none
CCOc1cc(/C=N/NC(=O)C(=O)NCCCOC(C)C)cc(Br)c1O	Mcl1-Noxa inh 55.9
CN(C(=O)COC(=O)c1ccc2c(c1)NC(=O)CS2)C1CCS(=O)(=O)C1 (stereo unspecified)	none
CCOc1c(C(N)=O)c(-c2ccccc2)c2c(=O)[nH]c3ccccc3n12	Mcl1-Bid inh 99.2
